This is an account of results in PubChem BioAssay (EPA / NIEHS).

Calls of active or inactive are those of the source. The calls were made as follows: active = hit-call score of the fitted dose curve at least 0.9, where 1 is the maximum; inactive = score below 0.9.

Details in all cases: mRNA level, 48 h; actives raise or lower the signal
Read-out in experiment [1]: Cyclin Dependent Kinase Inhibitor 1A (CDKN1A), CDKN1A (gene 1026)
The experiment in a line: LTEA_HepaRG_CDKN1A: Life Technologies and Expression Analysis (LTEA) Assay for Cyclin Dependent Kinase Inhibitor 1A (CDKN1A) using HepaRG (AID 2283450). The method, boiled down:
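Differentiated HepaRG cells in serum-free induction medium, exposed 48 h in duplicate to eight half-log concentrations up to 100 uM in 0.5% DMSO. mRNA measured by TaqMan qRT-PCR, normalized to ACTB, GAPDH, POLR2A; bidirectional fit versus DMSO.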

Read-out in experiment [2]: Cyclin D1 (CCND1), CCND1 (gene 595)
The experiment in a line: LTEA_HepaRG_CCND1: Life Technologies and Expression Analysis (LTEA) Assay for Cyclin D1 (CCND1) using HepaRG (AID 2283451). The gist of the method: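 Differentiated HepaRG cells exposed 48 h in serum-free induction medium to eight half-log concentrations from 100 uM top, 0.5% DMSO, duplicates. CCND1 mRNA measured by Fluidigm TaqMan qRT-PCR, normalised to ACTB, GAPDH, POLR2A; bidirectional fit.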

Read-out in experiment [3]: catalase (CAT), CAT (gene 847)
The experiment in a line: LTEA_HepaRG_CAT: Life Technologies and Expression Analysis (LTEA) Assay for catalase (CAT) using HepaRG (AID 2283452). The gist of the method: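 Differentiated HepaRG cells in serum-free induction medium were dosed 48 h in duplicate, eight half-log concentrations from 100 uM in 0.5% DMSO. Transcript measured by TaqMan qRT-PCR, normalised to ACTB/GAPDH/POLR2A, fitted bidirectionally against DMSO.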

Read-out in experiment [4]: flavin-containing dimethylaniline monooxygenases 3 (FMO3), FMO3 (gene 2328)
The experiment in a line: LTEA_HepaRG_FMO3: Life Technologies and Expression Analysis (LTEA) Assay for flavin-containing dimethylaniline monooxygenases 3 (FMO3) using HepaRG (AID 2283453). The method, boiled down:
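Differentiated HepaRG cells in serum-free induction medium, exposed 48 h in duplicate to 8 half-log concentrations up to 100 uM in 0.5% DMSO. FMO3 mRNA by qRT-PCR, normalized to ACTB, GAPDH, POLR2A; bidirectional fit vs DMSO.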

Read-out in experiment [5]: Cytochrome P450 (CYP1A1), CYP1A1 (gene 1543)
The experiment in a line: LTEA_HepaRG_CYP1A1: Life Technologies and Expression Analysis (LTEA) Assay for Cytochrome P450 (CYP1A1) using HepaRG (AID 2283454). The gist of the method:
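Differentiated human HepaRG cells, after 48 h plating, exposed in duplicate for 48 h in serum-free induction medium to 8 half-log concentrations up to 100 uM in 0.5% DMSO. CYP1A1 mRNA by qRT-PCR, normalized to ACTB/GAPDH/POLR2A; bidirectional fit versus DMSO.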

Read-out in experiment [6]: CFLAR gene, CFLAR (gene 8837)
The experiment in a line: LTEA_HepaRG_CFLAR: Life Technologies and Expression Analysis (LTEA) Assay for CFLAR gene using HepaRG (AID 2283455). The gist of the method: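 HepaRG cells were plated for 48 h, switched to serum-free induction medium, then exposed in duplicate for 48 h to 8 concentrations (top 100 uM, half-log steps, 0.5% DMSO). CFLAR mRNA was measured by qRT-PCR, normalized to ACTB, GAPDH and POLR2A.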

Read-out in experiment [7]: Forkhead box O1 (FOXO1), FOXO1 (gene 2308)
The experiment in a line: LTEA_HepaRG_FOXO1: Life Technologies and Expression Analysis (LTEA) Assay for Forkhead box O1 (FOXO1) using HepaRG (AID 2283456). The method, boiled down:
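Differentiated human HepaRG cells in serum-free induction medium were exposed in duplicate for 48 h to eight half-log concentrations (top 100 uM, 0.5% DMSO). FOXO1 mRNA was measured by TaqMan qRT-PCR, normalised to ACTB, GAPDH and POLR2A, and fitted bidirectionally against DMSO.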

Read-out in experiment [8]: growth arrest and DNA damage 45 (GADD45A), GADD45A (gene 1647)
The experiment in a line: LTEA_HepaRG_GADD45A: Life Technologies and Expression Analysis (LTEA) Assay for growth arrest and DNA damage 45 (GADD45A) using HepaRG (AID 2283458). The method, boiled down: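 Differentiated HepaRG cells exposed 48 h in serum-free induction medium to 8 concentrations, top 100 uM in half-log steps, 0.5% DMSO. GADD45A mRNA quantified by qRT-PCR, normalized to ACTB, GAPDH and POLR2A; bidirectional fit versus DMSO.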

Read-out in experiment [9]: Forkhead box O3 (FOXO3), FOXO3 (gene 2309)
The experiment can be described thus: LTEA_HepaRG_FOXO3: Life Technologies and Expression Analysis (LTEA) Assay for Forkhead box O3 (FOXO3) using HepaRG (AID 2283459). The gist of the method:
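Differentiated human HepaRG cells in serum-free induction medium were exposed in duplicate for 48 h to eight half-log concentrations up to 100 uM in 0.5% DMSO. FOXO3 mRNA was quantified by qRT-PCR, normalized to ACTB, GAPDH and POLR2A, with bidirectional fitting versus DMSO.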

Read-out in experiment [10]: ABC Transporter (ABCB1), ABCB1 (gene 5243)
The experiment in a line: LTEA_HepaRG_ABCB1: Life Technologies and Expression Analysis (LTEA) Assay for ABC Transporter (ABCB1) using HepaRG (AID 2283460). The gist of the method: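 Differentiated human HepaRG cells, plated 48 h then switched to serum-free induction medium, were exposed in duplicate to eight half-log concentrations up to 100 uM in 0.5% DMSO for 48 h. ABCB1 mRNA was measured by TaqMan qRT-PCR, normalized to ACTB/GAPDH/POLR2A.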

Read-out in experiment [11]: growth arrest and DNA damage 45 (GADD45B), GADD45B (gene 4616)
The experiment in a line: LTEA_HepaRG_GADD45B: Life Technologies and Expression Analysis (LTEA) Assay for growth arrest and DNA damage 45 (GADD45B) using HepaRG (AID 2283461). The method, boiled down:
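Differentiated human HepaRG cells in serum-free induction medium exposed 48 h in duplicate to eight concentrations, top 100 uM, half-log steps, 0.5% DMSO. GADD45B mRNA by TaqMan qRT-PCR, normalized to ACTB, GAPDH, POLR2A; bidirectional fit versus DMSO.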

Read-out in experiment [12]: ABC Transporter (ABCC3), ABCC3 (gene 8714)
The experiment in a line: LTEA_HepaRG_ABCC3: Life Technologies and Expression Analysis (LTEA) Assay for ABC Transporter (ABCC3) using HepaRG (AID 2283462). The method, boiled down: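 Differentiated human HepaRG cells exposed 48 h in serum-free induction medium, 0.5% DMSO vehicle, 8-point half-log series to 100 uM in duplicate. ABCC3 mRNA by qRT-PCR, normalised to ACTB, GAPDH, POLR2A; bidirectional fit vs DMSO.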

Read-out in experiment [13]: ABC Transporter (ABCB11), ABCB11 (gene 8647)
The experiment can be described thus: LTEA_HepaRG_ABCB11: Life Technologies and Expression Analysis (LTEA) Assay for ABC Transporter (ABCB11) using HepaRG (AID 2283463). The method, boiled down: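 Differentiated human HepaRG cells were exposed for 48 h in serum-free induction medium to eight half-log concentrations up to 100 uM in 0.5% DMSO. ABCB11 mRNA was quantified by qRT-PCR, normalized to ACTB, GAPDH and POLR2A, and fitted bidirectionally versus DMSO.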

Read-out in experiment [14]: ABC Transporter (ABCC2), ABCC2 (gene 1244)
The experiment can be described thus: LTEA_HepaRG_ABCC2: Life Technologies and Expression Analysis (LTEA) Assay for ABC Transporter (ABCC2) using HepaRG (AID 2283464). The gist of the method: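 Differentiated HepaRG cells in serum-free induction medium exposed 48 h to eight half-log concentrations up to 100 uM, 0.5% DMSO, in duplicate. ABCC2 mRNA measured by qRT-PCR (TaqMan, Fluidigm), normalized to ACTB, GAPDH and POLR2A. Fitted in both directions against DMSO.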

Read-out in experiment [15]: Broad substrate specificity ATP-binding cassette transporter ABCG2 (Homo sapiens) (UniProt Q9UNQ0)
The experiment can be described thus: LTEA_HepaRG_ABCG2: Life Technologies and Expression Analysis (LTEA) Assay for ABC Transporter (ABCG2) using HepaRG (AID 2283465). The gist of the method:
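Differentiated HepaRG cells in serum-free induction medium were exposed for 48 h, in duplicate, to eight half-log concentrations up to 100 uM in 0.5% DMSO. ABCG2 mRNA was measured by TaqMan qRT-PCR, normalized to ACTB, GAPDH and POLR2A, and fitted bidirectionally versus DMSO.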

Read-out in experiment [16]: ATP-citrate lyase (ACLY), ACLY (gene 47)
The experiment in a line: LTEA_HepaRG_ACLY: Life Technologies and Expression Analysis (LTEA) Assay for ATP-citrate lyase (ACLY) using HepaRG (AID 2283466). The method, boiled down:
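Differentiated human HepaRG cells in serum-free induction medium exposed 48 h, in duplicate, to eight half-log concentrations from 100 uM top in 0.5% DMSO; ACLY mRNA measured by qRT-PCR, normalized to ACTB, GAPDH, POLR2A, fitted bidirectionally versus DMSO.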

Read-out in experiment [17]: Peroxisomal acyl-coenzyme A oxidase 1 (ACOX1) gene, ACOX1 (gene 51)
The experiment in a line: LTEA_HepaRG_ACOX1: Life Technologies and Expression Analysis (LTEA) Assay for Peroxisomal acyl-coenzyme A oxidase 1 (ACOX1) gene using HepaRG (AID 2283467). The method, boiled down:
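Differentiated human HepaRG cells were exposed in duplicate for 48 h in serum-free induction medium to eight half-log concentrations up to 100 uM in 0.5% DMSO. ACOX1 mRNA was then quantified by TaqMan qRT-PCR, normalized to ACTB, GAPDH and POLR2A.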

Read-out in experiment [18]: Alkaline Phosphatase, Placental (ALPP) gene, ALPP (gene 250)
The experiment can be described thus: LTEA_HepaRG_ALPP: Life Technologies and Expression Analysis (LTEA) Assay for Alkaline Phosphatase, Placental (ALPP) gene using HepaRG (AID 2283468). The method, boiled down:
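HepaRG cells plated 48 h, then exposed in duplicate for 48 h in serum-free induction medium to 8-point half-log series from 100 uM in 0.5% DMSO. ALPP mRNA by TaqMan qRT-PCR, normalized to ACTB/GAPDH/POLR2A; bidirectional fit versus DMSO.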

Read-out in experiment [19]: Bcl-2 (BAD) gene, BAD (gene 572)
The experiment can be described thus: LTEA_HepaRG_BAD: Life Technologies and Expression Analysis (LTEA) Assay for Bcl-2 (BAD) gene using HepaRG (AID 2283469). The gist of the method:
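Differentiated human HepaRG cells in serum-free induction medium were exposed in duplicate for 48 h to eight concentrations (top 100 uM, half-log steps, 0.5% DMSO). BAD mRNA was quantified by qRT-PCR normalised to ACTB, GAPDH and POLR2A, with bidirectional fitting versus DMSO.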

Read-out in experiment [20]: Bcl-2 (BAX) gene, BAX (gene 581)
The experiment in a line: LTEA_HepaRG_BAX: Life Technologies and Expression Analysis (LTEA) Assay for Bcl-2 (BAX) gene using HepaRG (AID 2283470). The method, boiled down:
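Differentiated HepaRG cells exposed 48 h in serum-free induction medium, eight half-log concentrations from 100 uM, in duplicate, 0.5% DMSO vehicle. BAX mRNA by TaqMan qRT-PCR, normalised to ACTB, GAPDH and POLR2A.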

Chain of Broad substrate specificity ATP-binding cassette transporter ABCG2 (Homo sapiens) (Q9UNQ0 whole entry, looked up): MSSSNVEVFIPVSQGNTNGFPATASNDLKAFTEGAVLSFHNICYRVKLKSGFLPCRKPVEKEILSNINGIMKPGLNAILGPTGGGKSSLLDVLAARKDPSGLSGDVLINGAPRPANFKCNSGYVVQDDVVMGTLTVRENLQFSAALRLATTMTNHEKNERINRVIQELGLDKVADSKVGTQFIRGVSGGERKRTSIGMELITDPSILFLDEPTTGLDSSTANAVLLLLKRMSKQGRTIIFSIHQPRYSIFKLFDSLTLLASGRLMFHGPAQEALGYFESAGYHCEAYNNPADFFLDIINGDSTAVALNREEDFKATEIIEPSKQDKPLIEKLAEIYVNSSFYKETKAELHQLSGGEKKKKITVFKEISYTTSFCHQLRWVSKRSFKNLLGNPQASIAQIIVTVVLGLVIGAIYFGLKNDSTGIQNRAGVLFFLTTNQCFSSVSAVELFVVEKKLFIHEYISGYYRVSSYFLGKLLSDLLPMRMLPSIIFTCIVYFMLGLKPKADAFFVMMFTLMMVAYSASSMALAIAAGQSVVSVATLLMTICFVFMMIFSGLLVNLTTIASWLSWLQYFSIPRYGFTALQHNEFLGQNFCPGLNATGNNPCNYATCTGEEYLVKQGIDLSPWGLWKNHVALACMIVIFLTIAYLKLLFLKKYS

Turning to `N#CCCCCC#N`, the result in [1], in experiment [2], in [3], in experiment [4], in [5] and in [6] was inactive. Besides, the compound was called inactive in [7], in experiment [8], in experiment [9], in [10], in experiment [11] and in [12]. Also, the compound was called inactive in experiment [13], in experiment [14], in [15], in experiment [16], in experiment [17] and in [18]. The outcome in experiment [19] and in [20] was inactive.
For `O=[N+]([O-])c1ccc(Cl)cc1`, the compound was called inactive in experiment [1], in [2], in [3], in experiment [4], in experiment [6] and in experiment [7]. The compound was called inactive in experiment [8], in [9], in experiment [10], in [11], in experiment [12] and in experiment [13]. The result in experiment [14], in [15], in [16], in experiment [17], in experiment [18] and in experiment [19] was inactive. For the same compound, the call in experiment [20] was inactive. In addition, the AC50 (usually the concentration at which the activity in the assay is half-maximal) in experiment [5] is 37.8 µM (active).
